Counter-ions that a name gives are not always drawn.
Assays:
Conditions in all cases: incubation time: 27 h, anaerobic, 37 °C;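 for the amine columns active = adjusted P below 0.05 in both replicates with a change the same way and a mean fold change under 0.8 or over 1.25; inactive = the rest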
Escherichia coli IAI1 [1] = experiment: growth (OD595) fold change vs plate DMSO controls (fold change (ratio)); higher = more growth
Outline: (§1)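 The reported measure is growth: the fold change against the median of DMSO controls on the plate. Absorbance at 595 nm from anaerobic 96-well mGAM cultures grown for 27 h at 37 °C was blank-subtracted, corrected for background with 20 µM compound solutions in water, and converted to OD with a calibration factor of 5. Fold changes above 1.5 appear as NA, and values are the mean of 2 biological replicates.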

[2] = system: Klebsiella aerogenes DSM 30053; experiment: as above
Outline: as §1

[3] = system: Ruminococcus gnavus DSM 108212; experiment: as above
Outline: as §1

[4] = system: Klebsiella aerogenes DSM 30053; experiment: fold change of Histamine concentration vs plate DMSO controls (fold change (ratio)); higher = more amine produced, active = hit call of the paper (significant change in both replicates, either direction)
Outline: (§2)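 Amines were quantified by LC–triple-quadrupole MS in dynamic MRM mode against external calibration curves, with drift correction within each batch. The samples were whole anaerobic mGAM cultures of four gut bacterial strains, grown for 27 h at 37 °C in 80 µL wells and extracted with cold acetonitrile/methanol with 0.1% formic acid, then centrifuged. Values are reported as fold change over DMSO controls on the same plate. The mean of 2 biological replicates is given.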

[5] = system: Ruminococcus gnavus DSM 108212; experiment: fold change of Tryptamine concentration vs plate DMSO controls (fold change (ratio)); higher = more amine produced, active = hit call of the paper (significant change in both replicates, either direction)
Outline: as §2

Escherichia coli IAI1 [6] = experiment: fold change of Putrescine concentration vs plate DMSO controls (fold change (ratio)); higher = more amine produced, active = hit call of the paper (significant change in both replicates, either direction)
Outline: as §2

[7] = system: Klebsiella aerogenes DSM 30053; experiment: as above
Outline: as §2

Escherichia coli IAI1 [8] = experiment: fold change of Cadaverine concentration vs plate DMSO controls (fold change (ratio)); higher = more amine produced, active = hit call of the paper (significant change in both replicates, either direction)
Outline: as §2

[9] = system: Klebsiella aerogenes DSM 30053; experiment: as above
Outline: as §2

[10] = system: Ruminococcus gnavus DSM 108212; experiment: fold change of 2-Phenylethylamine concentration vs plate DMSO controls (fold change (ratio)); higher = more amine produced, active = hit call of the paper (significant change in both replicates, either direction)
Outline: as §2

[11] = system: Clostridium sporogenes DSM 1664; experiment: growth (OD595) fold change vs plate DMSO controls (fold change (ratio)); higher = more growth
Outline: as §1

[12] = system: Clostridium sporogenes DSM 1664; experiment: fold change of Tryptamine concentration vs plate DMSO controls (fold change (ratio)); higher = more amine produced, active = hit call of the paper (significant change in both replicates, either direction)
Outline: as §2

Compound | growth (Escherichia coli IAI1 [1]) | growth [2] | growth [3] | fold change of Histamine concentration [4] | fold change of Tryptamine concentration [5] | fold change of Putrescine concentration (Escherichia coli IAI1 [6]) | fold change of Putrescine concentration [7] | fold change of Cadaverine concentration (Escherichia coli IAI1 [8]) | fold change of Cadaverine concentration [9] | fold change of 2-Phenylethylamine concentration [10] | growth [11] | fold change of Tryptamine concentration [12]
CCOC(=O)C1=C(COCCN)NC(C)=C(C(=O)OC)C1c1ccccc1Cl (configuration not stated) [Amlodipine] (20 µM) | 1 | 1 | 1.1 | 1.08 (inactive) | 0.914 (inactive) | 0.986 (inactive) | 1.03 (inactive) | 1.1 (inactive) | 0.988 (inactive) | 0.918 (inactive) |  | 
Nc1ccn([C@@H]2CS[C@H](CO)O2)c(=O)n1 [Lamivudine] (20 µM) | 0.995 | 0.992 | 0.831 | 1.06 (inactive) | 1.02 (inactive) | 1.02 (inactive) | 1.03 (inactive) | 1.02 (inactive) | 0.99 (inactive) | 1.02 (inactive) |  | 
CO/N=C(\C(=O)N[C@@H]1C(=O)N2C(C(=O)O)=C(C[N+]3(C)CCCC3)CS[C@H]12)c1csc(N)n1 [Cefepime hydrochloride] (20 µM) | 0 | 0.484 | 0 | 0.119 (active) | 0.0466 (active) | 0.285 (active) | 0.361 (active) | 0.884 (inactive) | 1.11 (inactive) | 0.0523 (active) |  | 
CCN1CCN(C(=O)N[C@@H](C(=O)N[C@@H]2C(=O)N3C(C(=O)O)=C(CSc4nnnn4C)CS[C@H]23)c2ccc(O)cc2)C(=O)C1=O [Cefoperazone dihydrate] (20 µM) | 0.0154 | 0.724 | 0.0225 | 0.472 (active) | 0.0363 (active) | 0.451 (inactive) | 0.86 (inactive) | 1.36 (inactive) | 1.13 (inactive) | 0.0394 (active) |  | 
CC(C)Cc1ccc([C@H](C)C(=O)O)cc1 [(S,+) Ibuprofen] (20 µM) | 0.797 | 1.16 | 0.974 | 0.925 (inactive) | 1.06 (inactive) | 0.854 (inactive) | 1.03 (inactive) | 1.06 (inactive) | 1.04 (inactive) | 1.11 (inactive) |  | 
Nc1nc2c(ncn2COCCO)c(=O)[nH]1 [Acyclovir] (20 µM) | 1.05 | 1 | 1.42 | 1.02 (inactive) | 1.15 (inactive) | 1.03 (inactive) | 0.983 (inactive) | 1 (inactive) | 1.05 (inactive) | 1.15 (inactive) |  | 
O=C(O)[C@H]1/C(=C/CO)O[C@@H]2CC(=O)N21 [Clavulanate potassium salt] (20 µM) | 1.01 | 0.977 |  | 1.02 (inactive) | 0.997 (inactive) | 0.96 (inactive) | 1 (inactive) | 1.05 (inactive) | 0.998 (inactive) | 1.02 (inactive) | 0.883 | 1.01 (inactive)
CCc1c2c(nc3ccc(OC(=O)N4CCC(N5CCCCC5)CC4)cc13)-c1cc3c(c(=O)n1C2)COC(=O)[C@]3(O)CC [Irinotecan hydrochloride trihydrate] (20 µM) | 1.05 | 0.974 | 1.06 | 1.03 (inactive) | 0.937 (inactive) | 1.11 (inactive) | 1 (inactive) | 0.994 (inactive) | 0.988 (inactive) | 0.89 (inactive) |  | 
COc1ccc(CCN(C)CCCC(C#N)(c2ccc(OC)c(OC)c2)C(C)C)cc1OC (configuration not stated) [Verapamil hydrochloride] (20 µM) | 1.13 | 0.758 | 1.01 | 0.942 (inactive) | 0.992 (inactive) | 1.05 (inactive) | 0.906 (inactive) | 0.978 (inactive) | 0.972 (inactive) | 0.95 (inactive) |  | 
C/C=C(/C(=C/C)c1ccc(O)cc1)c1ccc(O)cc1 [Dienestrol] (20 µM) | 1.01 | 1.04 |  | 1.02 (inactive) | 0.285 (active) | 1.06 (inactive) | 0.995 (inactive) | 1.02 (inactive) | 1.03 (inactive) | 0.344 (inactive) | 1.09 | 0.782 (inactive)
O=C(O)c1cn(C2CC2)c2cc(N3CCNCC3)c(F)cc2c1=O [Ciprofloxacin hydrochloride monohydrate] (20 µM) | 0 | 0 | 0.342 | 0.0661 (active) | 0.796 (inactive) | 0.53 (inactive) | 0.573 (inactive) | 0.176 (active) | 0.938 (inactive) | 0.863 (inactive) |  | 
Clc1ccccc1CN1CCc2sccc2C1 [Ticlopidine hydrochloride] (20 µM) | 0.944 | 0.958 | 1.18 | 1.01 (inactive) | 0.983 (inactive) | 1.01 (inactive) | 0.989 (inactive) | 0.934 (inactive) | 0.98 (inactive) | 0.977 (inactive) |  | 
CN(C)CCCN1c2ccccc2CCc2ccccc21 [Imipramine hydrochloride] (20 µM) | 1.15 | 1.08 | 1.34 | 0.866 (inactive) | 0.975 (inactive) | 1.02 (inactive) | 0.943 (inactive) | 0.976 (inactive) | 1.03 (inactive) | 0.963 (inactive) |  | 
C[C@H]1[C@H](NC(=O)/C(=N\OC(C)(C)C(=O)O)c2csc(N)n2)C(=O)N1S(=O)(=O)O [Aztreonam] (20 µM) | 1.04 | 0.662 | 1.04 | 0.865 (inactive) | 1.05 (inactive) | 0.86 (inactive) | 1.13 (inactive) | 1.03 (inactive) | 1.06 (inactive) | 1.04 (inactive) |  | 
CCn1cc(C(=O)O)c(=O)c2cc(F)c(N3CCN(C)CC3)cc21 [Pefloxacin] (20 µM) | 0.0501 | 0.198 | 1.13 | 0.127 (active) | 0.915 (inactive) | 0.793 (inactive) | 1.05 (inactive) | 0.204 (active) | 0.972 (inactive) | 0.91 (inactive) |  | 

— the supplement of paper PMC12494721
